Screens: PubChem, several laboratories
The list is not random: actives were taken first. Their share in the collection is about 3.8%.
Jurkat NFkB inh: lowers PMA/ionomycin-induced NF-kB signal in Jurkat cells | PMA/ionomycin-induced NF-kB luciferase reporter, luminescence | inhibition, % at 4 µM | 330,000 tested, 0.53% active; in the data active = inhibition above about 50%
Shn3 inh set2: inhibitors of Schnurri-3 3'UTR reporter in osteoblasts | inhibition, % at 12.5 µM | Clone20 osteoblast Shn3 3'UTR firefly luciferase, 24 h | 360,000 tested, 0.52% active;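 active = mean inhibition of at least 75% with every replicate also reaching 75%; inconclusive = mean inhibition at least 75% but some replicate below; inactive = mean inhibition below 75%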;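 note: 0% = median of neutral control wells and 100% = pilot-screen positive control compound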
Gli-Sufu antag: antagonists of Gli-Sufu signaling; AID 588413; Sufu-KO-LIGHT fibroblasts, Gli luciferase reporter luminescence; inhibition, % at 5 µM; 340,000 tested, 0.74% active;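 active = inhibition above about 55%, limit read from the data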;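 note: 0% = DMSO-treated cells and 100% = wells with medium but no cells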
697 NFkB inh: inhibitors of the PMA/ionomycin-induced NF-kB reporter in 697 B cells; 330,000 tested, 0.33% active; AID 435022; inhibition, % at 4 µM; 697 B-cell NF-kB luciferase reporter, 16 h; in the data active = inhibition above about 35%
Mdm2 MdmX PPI: inhibitors of human Mdm2/MdmX interaction | O15151+Q00987 | SaOS-2 split-luciferase Mdm2/MdmX complementation, luminescence | inhibition, % at 8 µM | 330,000 tested, 3% active;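 active = inhibition of at least 50% at 8 µM in the primary screen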
Mdm2-MdmX conf: human Mdm2/MdmX binding inhibition, confirmed. shares compounds with Mdm2 MdmX PPI. inhibition, % at 8 µM. luminescent assay. 10,000 tested, 55% active; in the data active = inhibition above about 40%
FLuc counter: counter-screen for Mdm2/MdmX inhibitors: full-length luciferase; shares compounds with Mdm2 MdmX PPI; SaOS-2 full-length luciferase counterscreen, luminescence; inhibition, % at 8 µM; 6,200 tested, 77% active; AID 504607;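 active = mean inhibition at 8 µM reaching about 37%, which flags the compound as non-specific, limit read from the data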;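 note: p53-null SaOS-2 cells with luciferase driven by a doxycycline-inducible promoter; compound on cells about two nights before reading with doxycycline added after day one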
Numbers without * were called inactive; ? = inconclusive; / = no result shown.

SMILES	Jurkat NFkB inh	Shn3 inh set2	Gli-Sufu antag	697 NFkB inh	Mdm2 MdmX PPI	Mdm2-MdmX conf	FLuc counter
CN(C(=O)c1cccc(S(=O)(=O)N2CCCC2)c1)C1CCCCC1	-5	5	8	-5	-20	/	/
CC[C@]12c3[nH]c4cc(CCC(=O)N(C)C)ccc4c3CCN1C(=O)[C@@H](CC(=O)NCC13CC4CC(CC(C4)C1)C3)C[C@@H]2C(=O)N1CCN(C(=O)c2ccco2)CC1	/	32	17	24	50*	31	/
Cc1ccc(CNC(=O)CN(c2ccc(C)cc2)S(=O)(=O)c2c(C)nn(C)c2C)cc1	4	-21	11	5	53*	51*	63*
CC(=O)Nc1ccc(Nc2ccc3c4c(cc(=O)n3C)-c3ccccc3C(=O)c24)cc1	-9	-27	25	14	59*	30	/
C=CCc1cccc(/C=N/NC(=O)CNc2ccccc2OC)c1O	21	10	-8	10	69*	55*	28
O=C(NCCCCNC(=O)c1ccc(Br)cc1)c1ccc(Br)cc1	0	1	39	21	77*	21	/
COc1ccccc1NC(=S)NCCc1c[nH]c2ccccc12	-4	5	-2	-11	21	/	/
COc1cc(/C=C/C(=O)c2ccc3c(c2)OCCO3)cc(Br)c1OCC(=O)N(C)C	47	92*	7	-47	95*	79*	56*
CCOc1ccc(N(Cc2cc3ccc(C)cc3[nH]c2=O)S(=O)(=O)c2ccccc2)cc1	42	14	0	-71	59*	58*	55*
CCN(CC)S(=O)(=O)c1ccc(C(=O)Nc2ccc3c(c2)OCO3)cc1	-4	24	-13	10	11	/	/
COc1ccc(-c2cc3c(=O)n(CC(=O)NCc4ccccc4F)ncn3n2)cc1	-4	-28	-15	-19	70*	0	/
Cc1ccccc1NC(=O)Cn1nnc(C(=O)NCc2ccco2)c1N	41	-6	1	-19	-10	/	/
O=C(NCCC(=O)N1CCC2(CC1)NCCc1[nH]cnc12)c1ccc(F)c(F)c1	7	3	-5	-6	33	/	/
CCC(C)CCN1C(N(C)C)=NC[C@@H]1Cc1ccccc1 (stereo not given in full)	-8	34	12	-6	-26	/	/
O=S(=O)(Nc1ccc(O)c(Sc2nc3ccccc3s2)c1)c1ccc(F)cc1	-4	1	3	-27	13	/	/
Cn1c(=S)[nH]c2sc3c(c2c1=O)CCC(C(C)(C)C)C3 (stereo not given)	-63	-26	/	-121	-10	/	/
O=C(Cn1ncc(Cl)c(Cl)c1=O)N1CCN(S(=O)(=O)c2ccc3ccccc3c2)CC1	-9	10	-4	-42	100*	100*	53*
NC(=S)N/N=C/c1c(O)ccc2ccccc12	13	30	9	-18	50*	36	45*
NC(N)=N/N=C/c1ccc2cccc(OCc3ccccc3)c2n1	34	13	42	-74	51*	60*	81*
N=c1c(C(=O)NCC2CCCO2)cc2c(=O)n3ccccc3nc2n1Cc1ccccc1Cl (stereo not given)	-7	28	43	-194	64*	26	/
Cc1ccc(S(=O)(=O)N2CCOCC2)cc1C(=O)Nc1nc(-c2ccccn2)cs1	24	76	16	-18	76*	65*	30
CSc1ccc(CN2CCC(C)(Oc3ccc(F)cc3)C2)cc1 (stereo not given)	/	-8	/	/	/	/	/
CCc1ccc(O)c(CNCCNCc2cc(CC)ccc2O)c1	31	86*	28	-6	72*	37	/
CN1CCN(c2ccccc2NC(=O)c2ccc(-c3ccc(Cl)cc3Cl)o2)CC1	15	8	9	-8	56*	52*	86*
CC(C)N1CC2(CC(c3ccc(Cl)cc3Cl)=NO2)CN1C(=O)c1ccc(C(C)(C)C)cc1 (stereo not given)	/	70	/	/	/	/	/
COCCN(Cc1ccc(OC)cc1)c1c(C)nc2ccc(C(=O)Nc3ccc(NC(C)=O)cc3)cn12	/	4	/	/	/	/	/
Cc1cc(C(F)(F)F)n2ncc(-c3ccc(F)cc3)c2n1	-8	4	-1	17	8	/	/
CCOC(=O)c1sc(NC(=O)CSc2nc3c(c(=O)n2-c2ccc(C)cc2)SCC3)c(C(=O)OCC)c1C	13	6	-2	20	64*	-1	/
COc1ccc(-c2nn(-c3ccccc3)cc2C(=O)NC2CCC(C)CC2)cc1 (stereo not given)	0	9	-10	4	28	/	/
O=C(C1CCN(S(=O)(=O)c2cnc[nH]2)CC1)N1CCN(c2ccc([N+](=O)[O-])cc2)CC1	1	-9	4	13	-10	/	/
